HepG2 viability = HepG2 cytotoxicity, counter-screen for TGF-b inhibitors | HepG2 CAGA-GFP viability, ATP luminescence, 18 h | Potency, µM (top dose mostly 46.1 µM), most hits filed as cytotoxic | 410,000 compounds, 0.76% hits
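CellTiter-Glo luminescence gave cytotoxicity after 18 hours at 37 degrees C. The cells were HepG2 CAGA-GFP in 1% FBS DMEM, stimulated with 500 pg/mL TGF-beta after compound addition. %Activity was normalised to no-cell wells (complete cell-killing) and DMSO (no toxicity), and curves were fitted and classified.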
ATXN viability = viability counter-screen for ATXN expression inhibitors | S2 cells (HEK-293 line with an ATXN2-luciferase reporter) viability, CellTiter-Fluor protease fluorescence, 24 h | Potency, µM (titrated, usually from 56.7 µM), usual class: cytotoxic | 400,000 compounds, 0.49% hits | AID 651635; note: nearly all actives have a fitted effect of over 40% in size
ATXN2 expr inh = ATXN2 expression inhibition | Potency, µM (series often up to 57 µM), most hits filed as inhibitors | HEK-293 ATXN2-luciferase reporter, luminescence, 24 h | AID 1745845 | 360,000 compounds, 0.72% hits; note: nearly all actives have a fitted effect of over 55% in size
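qHTS (up to 57 uM final) was run with 24 h compound exposure of reporter cells at 37 °C. Each well was multiplexed: SteadyGlo luminescence measured ATXN2-luciferase expression after a fluorogenic Gly-Phe-AFC viability readout (25 uM final).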
TDP1 cell noCPT = qHTS for Inhibitors of human tyrosyl-DNA phosphodiesterase 1 (TDP1): qHTS in cells in absence of CPT | AID 686978, 2013 | DT40 Tdp1-/- hTDP1 cells, no CPT, ATP luminescence, 48 h | 420,000 compounds, 15% hits | Potency, µM (doses to about 46.2 µM), most hits filed as inhibitors; note: nearly all actives have a fitted effect of over 55% in size
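Growth of hTDP1-complemented DT40 Tdp1-knockout cells is measured by ATP luminescence after at least 48 hr compound exposure at 37 °C, with DMSO substituting for the 20 nM CPT used in the parallel screen.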
TGFb SMAD3 inh = TGF-b pathway inhibition; Potency, µM (top dose mostly 46.1 µM), usual class: inhibitors; HepG2 CAGA-GFP TGF-b/SMAD3 reporter, GFP fluorescence, 18 h; TGF-beta stimulated, 500 pg/mL final; 410,000 compounds, 1.2% hits; note: nearly all actives have a fitted effect of over 65% in size
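GFP signal (ex488/em500-530) from TGF-beta-stimulated HEPG2 CAGA-GFP cells, 500 pg/mL final, 18 h at 37 degrees C in DMEM plus 1% FBS, normalized to unstimulated and DMSO-stimulated controls.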
TDP1 cell CPT = growth inhibition of DT40 Tdp1-/-;hTDP1 cells with camptothecin (screen for TDP1 inhibitors) | chicken DT40 Tdp1-/-;hTDP1 cells + 20 nM CPT, ATP luminescence, 48 h | Potency, µM (series often up to 46.2 µM), most hits filed as inhibitors | 420,000 compounds, 12% hits | AID 686979; note: nearly all actives have a fitted effect of over 55% in size
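Chicken DT40 Tdp1-/- cells stably complemented with human TDP1 were seeded at 400 cells/well in medium containing 20 nM camptothecin, exposed to pin-transferred compounds, and grown at 37 °C for at least 48 hr. Viability was read as ATP luminescence.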
Numbers stand for hits; [ ] = dose if it differs, or a comment. Sampled rows, rich in hits. Any-hit rate of the full collection: about 17%. Calls come from the whole dose curve; as a rule, active = well fitted curve in the direction sought with a large enough effect; inconclusive = small, poorly fitted or top-dose-only effect, or another doubt; inactive = no such curve, though single readings can be large; an effect the other way counts as inactive or inconclusive.

Results for O=C(O)C(Cc1ccccc1[N+](=O)[O-])N1C(=O)c2ccccc2C1=O (centres undefined) ?
HepG2 viability: inactive; ATXN viability: inactive; ATXN2 expr inh: inactive; TDP1 cell noCPT: inactive; TGFb SMAD3 inh: inactive; TDP1 cell CPT: inactive

How did CCCCCCCCCCCCCCCCCC(=O)[O][Al] do in these assays?
ATXN viability: inactive; TDP1 cell noCPT: inactive; TDP1 cell CPT: inactive

Results for COc1cccc(NC(=S)NNC(=O)c2ccccc2OC(F)F)c1 ?
HepG2 viability: inactive; ATXN viability: inactive; ATXN2 expr inh: inactive; TDP1 cell noCPT: inconclusive; TGFb SMAD3 inh: inactive; TDP1 cell CPT: inconclusive

Results for CCCCC(CC)CNC(=O)CN1C(=O)CSc2ccc(S(=O)(=O)N3CCOCC3)cc21 (centres undefined) ?
HepG2 viability: inactive; TDP1 cell noCPT: 13µM; TGFb SMAD3 inh: inconclusive; TDP1 cell CPT: 16.4µM

How did CCOc1ccc(/C=N/NC(=O)c2cc3c(OC)cccc3[nH]2)cc1 do in these assays?
HepG2 viability: inactive; ATXN viability: inconclusive; ATXN2 expr inh: inconclusive; TDP1 cell noCPT: 23.1µM; TGFb SMAD3 inh: inactive; TDP1 cell CPT: 18.4µM

What do the screens show for `CN(C)c1ccc(NC(=O)Nc2nc(C(N)C3CCCCC3)cs2)cc1` (centres undefined)?
HepG2 viability: inactive; ATXN viability: inconclusive; ATXN2 expr inh: inconclusive; TDP1 cell noCPT: 20.6µM; TGFb SMAD3 inh: inconclusive; TDP1 cell CPT: 18.4µM

How did O=C1CCCN2N=C(SCC(=O)Nc3ccc(F)cc3F)SC2=N1 do in these assays?
HepG2 viability: inactive; ATXN viability: inactive; ATXN2 expr inh: inactive; TDP1 cell noCPT: inconclusive; TGFb SMAD3 inh: inactive; TDP1 cell CPT: inconclusive

What do the screens show for `Cc1ccc(Nc2c(-c3ccc(C)s3)nc3cccc(C)n23)cc1`?
TDP1 cell noCPT: 13µM; TDP1 cell CPT: 13µM

How did CNc1ccc2ncc(-c3cccc(C(=O)N(C)C)c3)n2n1 do in these assays?
HepG2 viability: inactive; ATXN viability: inactive; ATXN2 expr inh: inactive; TDP1 cell noCPT: 12µM; TGFb SMAD3 inh: inconclusive; TDP1 cell CPT: inconclusive

What do the screens show for `CC(C)c1ccc(NC(=O)Nc2nc(CN)cs2)cc1`?
HepG2 viability: inactive; ATXN viability: inactive; ATXN2 expr inh: inactive; TDP1 cell noCPT: inconclusive; TGFb SMAD3 inh: inconclusive; TDP1 cell CPT: inconclusive

What do the screens show for `CCC(C(=O)NCCc1ccc(SC)cc1)n1nc(C)c2c(C)n(-c3ccc(C)cc3)nc2c1=O` (centres undefined)?
HepG2 viability: inactive; TDP1 cell noCPT: 16µM; TGFb SMAD3 inh: inconclusive; TDP1 cell CPT: 13µM

What do the screens show for `Nc1nc(SCC(=O)Nc2cccc([N+](=O)[O-])c2)n[nH]1`?
HepG2 viability: inactive; ATXN viability: inactive; ATXN2 expr inh: inactive; TDP1 cell noCPT: inactive; TGFb SMAD3 inh: inactive; TDP1 cell CPT: inactive

Results for CCCCCc1c(O)nc(SCCN2CCOCC2)[nH]c1=O ?
HepG2 viability: inactive; ATXN viability: inactive; ATXN2 expr inh: inactive; TDP1 cell noCPT: inactive; TGFb SMAD3 inh: inactive; TDP1 cell CPT: inactive

How did Cc1nn2c(C)c(C(=O)NCC(C)c3ccccc3)cnc2c1-c1ccccc1 (centres undefined) do in these assays?
HepG2 viability: inactive; TDP1 cell noCPT: inconclusive; TGFb SMAD3 inh: inactive; TDP1 cell CPT: inconclusive

What do the screens show for `C#CCn1c(=NC(=O)c2ccc(Br)s2)sc2cccc(OC)c21`?
HepG2 viability: inactive; ATXN viability: inconclusive; ATXN2 expr inh: inactive; TDP1 cell noCPT: 21µM; TGFb SMAD3 inh: inactive; TDP1 cell CPT: inconclusive

Results for Cc1ccc(Nc2nc3c(c(=O)[nH]c(=O)n3C)n2Cc2ccc(F)cc2)cc1 ?
HepG2 viability: inactive; ATXN viability: inactive; ATXN2 expr inh: inactive; TDP1 cell noCPT: inactive; TGFb SMAD3 inh: inconclusive; TDP1 cell CPT: inactive

Results for COC(=O)c1cccc(-c2ccc(C(c3c(C)[nH][nH]c3=O)c3c(C)[nH][nH]c3=O)o2)c1 ?
HepG2 viability: inactive; ATXN viability: inactive; ATXN2 expr inh: inactive[11.3 µM]; TDP1 cell noCPT: 23µM; TGFb SMAD3 inh: inconclusive; TDP1 cell CPT: 7.3µM

Results for Clc1nssc1=Nc1ccccc1 ?
HepG2 viability: inactive; ATXN viability: inactive; ATXN2 expr inh: inactive; TDP1 cell noCPT: 14.6µM; TGFb SMAD3 inh: inactive; TDP1 cell CPT: 16.4µM

Results for CCOc1cc(NC(=S)NCC2CCCO2)c(OCC)cc1NC(=O)c1ccccc1C (centres undefined) ?
HepG2 viability: inactive; ATXN viability: inactive; ATXN2 expr inh: inactive; TDP1 cell noCPT: inconclusive; TGFb SMAD3 inh: inactive; TDP1 cell CPT: 29µM

What do the screens show for `S=C(Nc1ccccc1)N1CCn2c(nc3ccccc32)C1`?
HepG2 viability: inactive; ATXN viability: inactive; ATXN2 expr inh: inactive; TDP1 cell noCPT: inactive; TGFb SMAD3 inh: inactive; TDP1 cell CPT: inactive

What do the screens show for `O=C(COc1ccc(F)cc1)NCC1(N2CCOCC2)CCCCC1`?
HepG2 viability: inactive; ATXN viability: inactive; ATXN2 expr inh: inactive; TDP1 cell noCPT: inactive; TGFb SMAD3 inh: inactive; TDP1 cell CPT: inconclusive

What do the screens show for `COc1ccc(CNc2nc3c(-c4cccc(C)c4)nnn3c3ccccc23)cc1`?
HepG2 viability: inactive; ATXN viability: inactive; ATXN2 expr inh: inactive; TDP1 cell noCPT: inconclusive; TGFb SMAD3 inh: inactive; TDP1 cell CPT: inconclusive

What do the screens show for `COc1cccc(CNC(=O)CCNC(=O)N2CCn3c2nc2ccccc23)c1`?
HepG2 viability: inactive; ATXN viability: inactive; ATXN2 expr inh: inactive; TDP1 cell noCPT: inactive; TGFb SMAD3 inh: inactive; TDP1 cell CPT: inactive

Results for Nc1c(C(=O)Nc2ccc3c(c2)OCCO3)nnn1Cc1cccc(Cl)c1 ?
HepG2 viability: inactive; ATXN viability: inactive; ATXN2 expr inh: inactive; TDP1 cell noCPT: 16.4µM; TGFb SMAD3 inh: inactive; TDP1 cell CPT: inconclusive

Results for O=c1cc(CN2CCN(c3ccccc3F)CC2)c2c(ccc3ccccc32)o1 ?
HepG2 viability: inactive; ATXN viability: inactive; ATXN2 expr inh: inactive; TDP1 cell noCPT: 18.4µM; TGFb SMAD3 inh: inconclusive; TDP1 cell CPT: 16.4µM

What do the screens show for `Cc1ccc2c(C)c(C(=O)N(Cc3ccncc3)CC3CCCO3)oc2c1C` (centres undefined)?
HepG2 viability: inactive; ATXN viability: inactive; ATXN2 expr inh: inactive; TDP1 cell noCPT: 21µM; TGFb SMAD3 inh: inactive; TDP1 cell CPT: 26µM
